# Screens (PubChem BioAssay)
# Only some compounds are listed: those with a hit (about 5.7% of all), similar ones and a draw of the others.
# HT1080-NT tox: kills 2HG-producing HT-1080-NT fibrosarcoma cells; 360,000 tested, 1.6% active; Potency, µM (highest dose often 46.1 µM), for inactives: at the top dose activity, negative = less viability, most hits filed as cytotoxic; HT-1080-NT fibrosarcoma viability, CellTiter-Glo ATP luminescence, 48 h; AID 686970;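 further: NT is the 2HG producing partner of a matched IDH1 knockdown line; 0% = DMSO-treated cells and -100% = media-only wells without cells; nearly all actives have a fitted effect of over 55% in size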
#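 HT-1080-NT; 750 cells/well; 5% FBS RPMI; 48 h compound, 37 degrees C; CellTiter-Glo luminescence; curve fitting and curve-class assignment.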
# HT1080 IDH1KD tx: HT-1080 IDH1 knockdown cell toxicity (counter line) | AID 686971 | HT-1080 IDH1 knockdown viability, ATP luminescence, 48 h | 360,000 tested, 2% active | Potency, µM (series often up to 46.1 µM), inactives show at the top dose activity, negative = toxicity, actives largely listed as cytotoxic;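 further: 0% = DMSO wells and -100% = cell-free medium wells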
#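 CellTiter-Glo luminescence after 48 h compound exposure at 37 degrees C of IDH1-knockdown HT-1080 cells in 5% FBS RPMI. %Activity scaled between DMSO wells and cell-free media wells, with curves fitted and assigned curve classes.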
# KB-V1 MDR tox: KB-V1 MDR subline cytotoxicity; KB-V1 MDR cells viability, CellTiter-Glo, 72 h; AID 1347076; 400,000 tested, 3.4% active; Potency, µM (top dose mostly 46.1 µM), usual class: cytotoxic; further: nearly all actives have a fitted effect of over 60% in size
#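 Cells of the MDR subline KB-V1 are plated, dosed with compound at multiple concentrations, and incubated 72 h at 37 degrees C; CellTiter-Glo is then added and luminescence read after 10 min.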
# KB-3-1 tox: kills parental KB-3-1 adenocarcinoma cells; KB-3-1 viability, CellTiter-Glo ATP luminescence, 72 h; Potency, µM (doses to about 46.1 µM), hits mostly cytotoxic; 400,000 tested, 1.4% active; further: nearly all actives have a fitted effect of over 60% in size
#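 KB-3-1 parental drug-naive adenocarcinoma cells in DMEM/10% FBS, incubated 72 h at 37 C with pin-transferred compounds across a concentration series. Viability by CellTiter-Glo luminescence; concentration-response curves fitted after normalization.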
# Active calls of the source: *; i = inactive; ? = inconclusive; · = no result given. The call rests on the fitted dose curve; in most records, active means well fitted curve in the direction sought with a large enough effect; inconclusive means small, poorly fitted or top-dose-only effect, or another doubt; inactive means no such curve, though single readings can be large; an effect the other way counts as inactive or inconclusive. Unless noted, on the % scale 0 is the no-effect control and ±100 the full control effect; potency means the concentration at half of the fitted maximal effect.
SMILES,HT1080-NT tox,HT1080 IDH1KD tx,KB-V1 MDR tox,KB-3-1 tox
COc1ccc(OC)c(S(=O)(=O)N2CCCCC2C(=O)N2CCN(c3ccccn3)CC2)c1 (configuration not stated),2%,15%,9.2µM*,i
CCc1ccc(CN(Cc2ccco2)c2cnc(S(C)(=O)=O)nc2C(=O)Nc2ccc(C)c(Cl)c2)cc1,·,·,i,i
Cc1ccc(NC(=O)CN2C(=O)CCc3cc(S(=O)(=O)N4CCOCC4)ccc32)c(C)c1,·,·,i,i
CCN(c1ccccc1)S(=O)(=O)c1ccc2c(c1)CC(C)N2C(=O)C1CC1 (configuration not stated),-2%,-5%,i,i
O=C(N/N=C/c1ccc2c(c1)OCO2)c1ccccn1,?,?,15µM*,?
COc1ccccc1NC(=O)c1oc2ccccc2c1C,-8%,-1%,i,i
CC(C(=O)NCC1CCCO1)N(C(=O)c1snc(C(N)=O)c1N)c1ccccc1 (configuration not stated),3%,1%,i,i
Cc1cc2c(cc1C)N(C(=O)CCl)CCN2C(=O)CCl,?,?,7.3µM*,15µM*
COc1ccccc1CCC(=O)Nc1ccc2c(c1)c(=O)n(C)n2-c1cccs1,?,?,i,3.3µM*
O=C1C=CC(=O)N1CCCCCCN1C(=O)C=CC1=O,?,?,18µM*,?
CN(CC(=O)Nc1ccc(Cl)cc1)c1ccc(S(=O)(=O)N2CCCCC2)cc1[N+](=O)[O-],-23%,?,16µM*,?
Cc1ccc(S(=O)(=O)c2cn(CC(=O)Nc3ccc4c(c3)OCO4)c3ccc(C)cc3c2=O)cc1,·,·,i,i
Cc1ccc(C)c(-n2c(-c3csc(C)c3)n[nH]c2=S)c1,?,10µM*,18µM*,i
CN1C(=O)/C(=C/c2cccc([N+](=O)[O-])c2)C(=O)N1c1ccccc1,1%,-8%,i,?
O=C(CCCN1C(=O)/C(=C/c2cccc(Br)c2)SC1=S)Nc1cccnc1,?,?,i,?
Cc1ccc2oc(-c3cccc(NC(=O)c4ccc(N5CCC(C)CC5)c([N+](=O)[O-])c4)c3)nc2c1,·,·,i,i
CCCCOCCCNC(=O)C[C@@H]1C[C@@]2(C(=O)OCC)CCC=C2N(Cc2ccc(Cl)cc2Cl)C1=O,?,?,18µM*,?
Cc1ccnc(N2C3CCC2CC(O)(c2ccccc2)C3)n1 (configuration not stated),5%,2%,i,i
Cc1oc2ncn(C)c(=O)c2c1C(=O)N(C)c1ccccc1F,·,·,i,i
CCc1ccc(C(=O)c2cn(CC(=O)Nc3cc(OC)ccc3OC)c3nc(C)ccc3c2=O)cc1,·,·,i,i
Cc1ccc(C2=NN(C(=O)CCl)C(c3ccco3)C2)o1 (configuration not stated),6.5µM*,7.3µM*,?,?
Cc1ccc(-c2noc(CCC(=O)Nc3ccccc3C)n2)cc1,?,-27%,16µM*,i
Cc1c(-c2ccc(Cl)cc2)oc(=O)c2c(N)n(-c3ccccc3)nc12,0%,-17%,21µM*,?
Cn1ncc2c(O/N=C(\N)c3ccc(C(F)(F)F)cc3)ncnc21,21µM*,16µM*,?,?
O=C(/C=C/c1ccccc1Cl)Nc1ccccc1,-7%,-20%,i,i
COc1ccc(NC(=O)COc2ccccc2C(=O)Nc2ccccc2)cc1,·,·,i,i
CCOc1ccccc1NC(=O)Nc1ccc(Cl)cc1,-10%,-2%,23µM*,23µM*
CCOC(=O)N1CCc2[nH]c3ccc(C)cc3c2C1,?,-23%,?,?
Cc1cc(C(=O)CSc2nnc(-c3ccc(Cl)cc3)n2CC2CCCO2)c(C)n1C (configuration not stated),0%,-7%,6.5µM*,i
Cc1c(C(=O)NCc2ccoc2)oc2ccc3c(c12)C(=O)CC(C)(C)O3,0%,?,18µM*,i
